Results from PubChem BioAssay AID2263 (National Center for Advancing Translational Sciences (NCATS), 2010).
The other results are listed elsewhere or left out. Inconclusive results are not listed. Calls of active or inactive are those of the source. Calls follow the shape of the dose curve; as a rule, active = well fitted inhibition curve with a large enough effect; inconclusive = small, poorly fitted or top-dose-only effect, or effect the other way; inactive = flat fitted curve, though single readings scatter.

biological target: Pyruvate kinase PKM (Homo sapiens) (UniProt P14618); assay: Confirmation Concentration-Response Assay for Inhibitors of Human Muscle isoform 2 Pyruvate Kinase; conditions: purified hPK-M2, Kinase-Glo ATP luminescence, 1 h; series mostly up to 57.5 µM
Description: NIH Chemical Genomics Center [NCGC] Matthew G. Vander Heiden, M.D., Ph.D. [Harvard Medical School, 77 Avenue Louis Pasteur, Boston, MA 02115] MLPCN Grant: 1 R03 MH085679-01 NCGC Assay Overview: Human pyruvate kinase muscle 2 (hPK-M2) enzyme was supplied as a highly purified (>95% pure) preparation from Harvard Medical School and assayed for its ability to generate ATP from ADP using phosphoenolpyruvate (PEP) as a substrate. ATP generation was detected in a coupled reaction by luciferase-mediated luminescence, an ATP-dependent process. Pyruvate kinase substrates, PEP and ADP, were present in the assay at Km and approximately 10-fold below Km respectively. The enzyme was assayed at an intermediate level of activity to screen for both inhibitors and activators.
NCGC Assay Protocol Summary: Three uL of substrate mix (at r.t.) in assay buffer (50 mM Imidazole pH7.2, 50 mM KCl, 7 mM MgCl2, 0.01% Tween 20, 0.05% BSA) was dispensed into white solid bottom 1,536 well microtiter plates so that the final concentrations of substrates in the assay were 0.1 mM ADP and 0.5 mM PEP. 23 nL of compound were delivered by a pin tool and 1 uL of enzyme mix in assay buffer (4 degree Celsius) was added. […] Two uL of detection mix (Kinase-Glo, Promega; at 4 degree Celsius protected from light) was added and luminescence read by a ViewLux (Perkin Elmer) at 5 second exposure/plate. […]

Sequence of Pyruvate kinase PKM (Homo sapiens) (P14618 whole entry, looked up, canonical isoform): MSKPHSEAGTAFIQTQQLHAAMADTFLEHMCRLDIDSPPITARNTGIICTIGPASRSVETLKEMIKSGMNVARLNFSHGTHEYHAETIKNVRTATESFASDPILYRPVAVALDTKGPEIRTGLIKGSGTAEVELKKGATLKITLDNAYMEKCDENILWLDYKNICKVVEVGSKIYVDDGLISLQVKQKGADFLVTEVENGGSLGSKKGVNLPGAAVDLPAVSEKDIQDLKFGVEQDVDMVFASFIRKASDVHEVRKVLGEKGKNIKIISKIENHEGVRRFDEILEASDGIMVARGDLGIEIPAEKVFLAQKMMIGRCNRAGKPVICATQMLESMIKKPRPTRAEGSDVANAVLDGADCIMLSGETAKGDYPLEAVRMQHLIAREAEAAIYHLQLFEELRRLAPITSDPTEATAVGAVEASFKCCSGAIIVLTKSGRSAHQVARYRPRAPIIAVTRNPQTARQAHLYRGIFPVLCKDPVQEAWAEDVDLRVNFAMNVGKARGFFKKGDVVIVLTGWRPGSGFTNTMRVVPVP

SMILES | outcome
Cc1ccc(-c2nc3ccccn3c2Nc2ccc(F)cc2)o1 | inactive
